From PubChem BioAssay (EPA / NIEHS)
“And” between values parts separate entries of the source, which are not always exact repeats. Equal entries are not always repeated. Some structures have more than one record in an assay (separate samples or runs), and their calls can disagree. The source made the active and inactive calls. Rule for the calls, unless noted: active = hit-call score of the fitted dose curve at least 0.9, where 1 is the maximum; inactive = score below 0.9.

Tests used:
[1] = CCTE_Shafer_MEA_dev_interburst_interval_mean: CCTE's Neural Network Formation Assay for Mean Interburst Interval, Shafer Lab (AID 2284046);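 note: well-mean interburst interval of bursting electrodes as AUC over four recording days; curve fitted for decrease in interburst interval relative to DMSO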
Summary of the method: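 Network formation assay in primary rat cortical cultures, exposed from DIV 0 to 12. Mean interburst interval per well, integrated as AUC over four recordings.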

[2] = CCTE_Shafer_MEA_dev_inter_network_spike_interval_mean: CCTE's Neural Network Formation Assay for Mean Inter-network Spike Interval, Shafer Lab (AID 2284047);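 for AC50: potency for a decrease in mean inter-network spike interval below DMSO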
Summary of the method: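 Compound was given at plating to primary rat cortical neurons and renewed with full medium changes on DIV 5 and 9. Extracellular activity was recorded on days 5, 7, 9, 12; AUC values were fitted for loss relative to DMSO control.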

[3] = CCTE_Shafer_MEA_dev_network_spike_number: CCTE's Neural Network Formation Assay for Number of Network Spikes, Shafer Lab (AID 2284048);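 note: synchronized bursts across electrodes counted on days 5 7 9 12 and integrated as AUC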;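 for AC50: fit as a loss of signal meaning fewer network spikes than DMSO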
Summary of the method: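 Rat cortical primary cultures on 48-well MEA (16 electrodes/well); continuous exposure DIV 0–12, full medium and treatment exchange DIV 5, 9. Readout: network spike count, AxIS adaptive detection, recordings DIV 5/7/9/12 collapsed to AUC; loss-of-signal fit, DMSO baseline.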

[4] = CCTE_Shafer_MEA_dev_network_spike_peak: CCTE's Neural Network Formation Assay for Mean Number of Electrodes in Network Spike, Shafer Lab (AID 2284049);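 for AC50: fitted for loss of signal meaning fewer electrodes in network spikes than DMSO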
Summary of the method: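 Network-spike peak electrode count from recordings on days 5, 7, 9 and 12 was combined as trapezoidal area under the curve. Rat cortical cultures were treated continuously from plating, with compound renewed at each feed (DIV 5, 9); fits versus DMSO.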

[5] = CCTE_Shafer_MEA_dev_spike_duration_mean: CCTE's Neural Network Formation Assay for Mean Spike Duration, Shafer Lab (AID 2284051);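 note: mean network spike duration pooled as area under curve over DIV 5 to 12 recordings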;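 for AC50: potency for a decrease in mean network spike duration versus DMSO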
Summary of the method: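 With DMSO as baseline, loss of mean network spike duration was scored from extracellular recordings of rat cortical neurons on MEA plates. Exposure spanned plating to DIV 12; the four recording days were collapsed into one AUC value.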

[6] = CCTE_Shafer_MEA_dev_per_network_spike_spike_number_mean: CCTE's Neural Network Formation Assay for Mean Number of Spikes in a Network Spike, Shafer Lab (AID 2284053);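 for AC50: fitted as decrease in spikes per network spike relative to DMSO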
Summary of the method: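 First, rat cortical cells (1.5 x 10^5/well) were seeded onto MEA wells; second, dosing began at plating and was refreshed on DIV 5 and 9; finally, network-spike spike counts across DIV 5–12 were summarized as AUC.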

[7] = CCTE_Shafer_MEA_dev_per_network_spike_spike_percent: CCTE's Neural Network Formation Assay for Percent of Spikes in a Network Spike, Shafer Lab (AID 2284054)
Summary of the method: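 Read-out: percent of spikes falling in a 0.05 s window at network-spike peak, from spontaneous MEA recordings on days 5, 7, 9 and 12; trapezoidal AUC; loss of signal versus DMSO. Rat cortical cultures, compound present throughout.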

[8] = UKN5_HCS_SBAD2_cell_viability: Viability Assessment in the University of Konstanz (UKN) Leist Lab Neurite Outgrowth Assay in human iPSC-derived immature Dorsal Root Ganglia Neurons (UKN5) (AID 2284056)
Method: UKN5_HCS_SBAD2 is a cell-based, multiplexed-readout assay screening for neurite outgrowth and cell viability that uses SBAD2 (peripheral neurons differentiated from iPSC), a human peripheral nervous system cell line, with measurements taken at […] after chemical dosing in a microplate: 96-well plate. UKN5, also referred to as PeriTox, is an assay that uses human iPSC line SBAD2 as a model of peripheral neurons. Following 24 hr chemical exposures in multi-well plates, neurite area is evaluated as a marker of neurite outgrowth using high-content imaging of cells stained with calcein-AM. Cell viability is assessed using stain Hoechst H-33342.UKN5_HCS_SBAD2_cell_viability is an assay component measured from the UKN5_HCS_SBAD2 assay. It is designed to make measurements of enzyme activity, a form of viability reporter, as detected with Fluorescence intensity signals by HCS Fluorescent Imaging.The assay endpoint UKN5_HCS_SBAD2_cell_viability was analyzed with bidirectional fitting relative to DMSO as the negative control and baseline of activity. Using a type of viability reporter, gain or loss-of-signal activity can be used to understand viability effects. To generalize the intended target to other relatable targets, this assay endpoint is annotated to the cell cycle intended target family, where the subfamily is viability.
The previously differentiated immature peripheral neurons are thawed and seeded on Matrigel coated plates (1:40 diluted) in 75 ul medium composed of 75% N2-S medium and 25% KSR medium, supplemented with CHIR99021 (1.5 uM), SU5402 (5 uM) and DAPT (gamma-Secretase inhibitor IX, 5 uM) at a density of 100.000 cells/cm2. One hour after seeding, treatment compounds are added to the cells in 25 ul of similar to culture medium in which cells were seeded. 23 h after toxicant application, cells are live-stained with H-33342 and calcein-AM and incubated for 60 min. After 24 h of treatment (including staining), the cells are imaged using a high-content microscope (Cellomics VTI Array Scan).

DIO2 (gene 1734) = test: CCTE_GLTED_hDIO2: CCTE's human Deiodinase 2 (DIO2) Inhibition Assay, Great Lakes Toxicology and Ecology Division (GLTED) Lab (AID 2284050; active = hit-call score of the fitted dose curve at least 0.9, where 1 is the maximum)
Summary of the method: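 Iodide released by human deiodinase 2 over 3 h with test chemical, measured spectrophotometrically via Sandell-Kolthoff cerium/arsenic reaction. Run n=3; inhibition referenced to DMSO.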

DIO3 (gene 1735) = test: CCTE_GLTED_hDIO3: CCTE's human Deiodinase 3 (DIO3) Inhibition Assay, Great Lakes Toxicology and Ecology Division (GLTED) Lab (AID 2284055; active = hit-call score of the fitted dose curve at least 0.9, where 1 is the maximum;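 for AC50: potency is for inhibition seen as loss of released iodide signal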)
Summary of the method: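 Inhibition is read as reduced iodide release, measured spectrophotometrically by the Sandell-Kolthoff cerium/arsenic reaction. Adenovirus-expressed human DIO3 enzyme is exposed to chemical for 3 h, n=3 plates. Iodinated chemicals, nitrite, iron or thiocyanate may interfere.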

SMILES: C=C(C)C(=O)[O][Sn]([CH2]CCC)([CH2]CCC)[CH2]CCC
- AC50 [1]: 0.0482 µM (active)
- outcome [2]: inactive
- AC50 [3]: 21.8 nM (active)
- AC50 [4]: 0.0394 µM (active)
- AC50 [5]: 0.0312 µM (active)
- AC50 [6]: 0.0301 µM (active)
- AC50 [7]: 1.98 µM (active)
- AC50 [8]: 0.246 µM (active)

SMILES: O=C(O)C(F)(F)C(F)(F)C(F)(F)C(F)(F)C(F)(F)C(F)(F)F
- outcome [1]: inactive
- outcome [2]: inactive
- outcome [3]: inactive
- outcome [4]: inactive
- outcome [5]: inactive
- outcome [6]: inactive
- outcome [7]: inactive

SMILES: CC(C)(c1ccc(OCC2CO2)cc1)c1ccc(OCC2CO2)cc1 (stereo not drawn)
- AC50 (DIO2 (gene 1734)): 3.76 µM (active)
- AC50 (DIO3 (gene 1735)): 3.62 µM (active)

SMILES: CC(C)(C)c1cc(O)ccc1O
- outcome [1]: inactive
- outcome [2]: inactive
- outcome [3]: inactive
- AC50 [4]: 10 µM (active)
- AC50 [5]: 9.62 µM (active)
- AC50 [6]: 5.63 µM (active)
- AC50 [7]: 5.23 µM (active)

SMILES: CCC(C)(C)c1ccc(O)c(C(C)(C)CC)c1
- AC50 (DIO2 (gene 1734)): 79 µM (active)
- AC50 (DIO3 (gene 1735)): 18.9 µM (active)

SMILES: Cl/C=C\C[N+]12CN3CN(CN(C3)C1)C2
- outcome (DIO2 (gene 1734)): inactive
- AC50 (DIO3 (gene 1735)): 100 µM (active)

SMILES: CCC(=O)C(CC(C)N(C)C)(c1ccccc1)c1ccccc1 (stereo not drawn)
- AC50 [1]: 4.24 µM (active)
- outcome [2]: inactive
- outcome [3]: inactive
- AC50 [4]: 4.26 µM (active)
- AC50 [5]: 3.49 µM (active)
- AC50 [6]: 3.36 µM (active)
- AC50 [7]: 7.25 µM (active)

SMILES: Cn1sc(Cl)cc1=O
- AC50 [1]: 7.54 µM (active)
- outcome [2]: inactive
- AC50 [3]: 4450 nM (active)
- AC50 [4]: 3.57 µM (active)
- AC50 [5]: 7.62 µM (active)
- AC50 [6]: 3.51 µM (active)
- AC50 [7]: 7.62 µM (active)

SMILES: CC(=O)[O][Hg][c]1ccccc1
- AC50 [1]: 0.00958 µM (active)
- AC50 [2]: 0.0255 µM (active)
- AC50 [3]: 9.11 nM (active)
- AC50 [4]: 0.0145 µM (active)
- AC50 [5]: 0.0121 µM (active)
- AC50 [6]: 0.0238 µM (active)
- AC50 [7]: 0.0173 µM (active)

SMILES: C=CC(=O)OCCCCCC(C)C
- AC50 (DIO2 (gene 1734)): 21.1 µM (active)
- AC50 (DIO3 (gene 1735)): 35.4 µM (active)

SMILES: CC(C)(C)CC(C)(C)c1ccc(O)cc1
- AC50 (DIO2 (gene 1734)): 105 µM (active)
- AC50 (DIO3 (gene 1735)): 82 µM (active)

SMILES: CC(C)(c1ccccc1)c1ccc(O)c(C(C)(C)c2ccccc2)c1
- AC50 (DIO2 (gene 1734)): 91.9 µM (active)
- AC50 (DIO3 (gene 1735)): 17.3 µM (active)

SMILES: ClC1(Cl)C2(Cl)C3(Cl)C4(Cl)C(Cl)(Cl)C5(Cl)C3(Cl)C1(Cl)C5(Cl)C24Cl (stereo not drawn)
- AC50 [1]: 3.37 µM (active)
- outcome [2]: inactive
- AC50 [3]: 888 nM (active)
- AC50 [4]: 2.32 µM (active)
- AC50 [5]: 2.35 µM (active)
- AC50 [6]: 2.68 µM (active)
- AC50 [7]: 2.32 µM (active)

SMILES: O=C(O)C(F)(F)C(F)(F)C(F)(F)C(F)(F)C(F)(F)C(F)(F)C(F)(F)C(F)(F)C(F)(F)C(F)(F)F
- outcome [1]: inactive
- outcome [2]: inactive
- outcome [3]: inactive
- outcome [4]: inactive
- AC50 (DIO2 (gene 1734)): 50 µM (active) and 53.2 µM (active)
- outcome [5]: inactive
- outcome [6]: inactive
- outcome [7]: inactive
- AC50 (DIO3 (gene 1735)): 19.9 µM (active) and 25.1 µM (active)

SMILES: Clc1ccc(COC(Cn2ccnc2)c2ccc(Cl)cc2Cl)cc1 (stereo not drawn)
- AC50 (DIO2 (gene 1734)): 95.2 µM (active)
- outcome (DIO3 (gene 1735)): inactive

SMILES: COP(=O)(OC)O/C(=C\Cl)c1cc(Cl)c(Cl)cc1Cl
- outcome [1]: inactive
- outcome [2]: inactive
- outcome [3]: inactive
- AC50 [4]: 86.9 µM (active) and 12.5 µM (active)
- AC50 [5]: 84.2 µM (active)
- outcome [5]: inactive
- outcome [6]: inactive
- outcome [7]: inactive

SMILES: O=C1C2(Cl)C3(Cl)C4(Cl)C(Cl)(Cl)C5(Cl)C3(Cl)C1(Cl)C5(Cl)C24Cl (stereo not drawn)
- AC50 [1]: 3.75 µM (active)
- AC50 [2]: 0.00131 µM (active)
- AC50 [3]: 3180 nM (active)
- AC50 [4]: 5.38 µM (active)
- AC50 (DIO2 (gene 1734)): 28.3 µM (active)
- AC50 [5]: 5.43 µM (active)
- AC50 [6]: 0.341 µM (active)
- AC50 (DIO3 (gene 1735)): 4.51 µM (active)
- outcome [8]: inactive

SMILES: CC12CC1(C)C(=O)N(c1cc(Cl)cc(Cl)c1)C2=O (stereo not drawn)
- outcome (DIO2 (gene 1734)): inactive
- outcome (DIO3 (gene 1735)): inactive

SMILES: CCOP(=S)(OCC)Oc1nc(Cl)c(Cl)cc1Cl
- AC50 [1]: 15.2 µM (active) and 15 µM (active)
- outcome [1]: inactive
- outcome [2]: inactive
- AC50 [3]: 23 µM (active) and 3.97 µM (active)
- outcome [3]: inactive
- AC50 [4]: 23 µM (active) and 10 µM (active) and 23.1 µM (active)
- AC50 [5]: 23 µM (active) and 15 µM (active) and 21.7 µM (active)
- AC50 [6]: 22.1 µM (active) and 23.9 µM (active)
- outcome [6]: inactive
- AC50 [7]: 23.4 µM (active) and 20.2 µM (active)
- outcome [7]: inactive
- outcome [8]: inactive

SMILES: O=C1C(Cl)=C(Cl)C(=O)c2ccccc21
- AC50 (DIO2 (gene 1734)): 26.8 µM (active)
- AC50 (DIO3 (gene 1735)): 11.3 µM (active)

SMILES: CCCCCCCCc1ccc(O)cc1
- AC50 (DIO2 (gene 1734)): 151 µM (active)
- AC50 (DIO3 (gene 1735)): 19.9 µM (active)
